# Measured values from PubChem BioAssay AID2314 (National Center for Advancing Translational Sciences (NCATS), 2010).
# “And” between values parts separate entries of the source, which are not always exact repeats. Equal entries are not always repeated. The whole screen tested about 300,000 compounds, of which about 37,000 (12%) were called active. The list comes from a sample in which actives are over-represented; it also holds similar structures and randomly drawn compounds. Unmarked numbers belong to inactive results. Rule as the data show it: active = max response mostly above about 13% (no sharp cut-off); inactive = mostly below about 14%.
# Assay: Cycloheximide Counterscreen for Small Molecule Inhibitors of Shiga Toxin; also: read at 38.3 µM for the half of the compounds with a filed dose; 0% is about no effect
# Settings: cell reporter, cycloheximide protein synthesis inhibition counterscreen; stronger effect = higher value
row,SMILES,max response
1,COc1ccc(C(=O)NC2CC(C)(C)Cc3c2cnn3-c2ccccc2)c(OC)c1 (stereo unspecified),0.758%
2,Cc1ccc(-c2csc(N(Cc3ccco3)C(=O)c3cccs3)n2)cc1,16.7% (active)
3,CN(C)CCOC1c2ccccc2-c2ccccc21,0.251%
4,S=C(c1ccc(-c2ccccc2)o1)N1CCCCC1,38.1% (active)
5,Cc1ccc(NC(=O)N2CCSc3ccccc32)cc1,21.8% (active)
6,O=S(=O)(Cc1cc(Cl)nc(-c2cccnc2)n1)c1ccccc1,-0.203%
7,O=C(c1ccccc1F)N(Cc1ccccc1)Cc1ccccc1,-2.08%
8,N/C(=N\OC(=O)CCc1ccccc1)c1cccnc1,27.3% (active)
9,Cc1cc(C)c(NC(=O)C[N+](C)(C)CC(O)COc2cccc3ccccc23)c(C)c1 (stereo unspecified),-2.87%
10,CCCc1ccc(OCCNC(=O)c2ccco2)cc1,37.4% (active)
11,COc1cccc(C(=O)Nc2ccc(N3CCN(C(=O)c4ccco4)CC3)cc2)c1,-5.64%
12,COc1ccc(NC(=O)c2sc(N)nc2-c2ccccc2)cc1,1.95%
13,O=C(Nc1c(-c2ccccc2)nc2c(Br)cc(Br)cn12)c1ccco1,14.7%
14,CCOCCc1nn2c(=O)cc(CSCC(=O)Nc3cccc(C)c3C)nc2s1,-4.2%
15,CCOC(=O)N/N=C/c1cn(Cc2ccccc2Cl)c2ccccc12,4.93%
16,CN(C(=O)CCNC(=O)Cn1ccc2ccccc2c1=O)c1ccc(Br)cc1,-6.96%
17,O=C(N/N=C\C1CC=CCC1)c1ccc(Br)o1 (stereo unspecified),29.4% (active)
18,CSc1ccccc1NC(=O)CN(C)CC(=O)Nc1cccc(Br)c1,1.62%
19,O=C(O)/C=C/C(=O)NNc1ccc([N+](=O)[O-])cc1,10.2%
20,COC(=O)Cn1nc(-c2ccccc2)c2cc(Cl)ccc21,-2.04%
21,O=C(NCCC1=CCCCC1)C1CCN(Cc2cnn(-c3ccccc3)c2-n2cccc2)CC1,18.2%
22,CCCNC(=O)c1ccc(Cl)c(Cl)c1,-2.92%
23,COc1cc(/C=N/Nc2ccc(C)cc2)cc(Br)c1O,7.52%

row,SMILES,max response
1,O=C(Nc1ccc(Oc2ccccc2)cc1)c1ccco1,37.5% (active)
2,Cc1ccc(-c2nc(-c3cccnc3)sc2CC(=O)Nc2ccc(C)c(Cl)c2)cc1,8.82%
3,O=C(NNC(=O)C(O)c1ccccc1)NC1CCCCC1 (stereo unspecified),-2.85%
4,CC(=O)NNC1=Nc2ccccc2N(C)C(C)C1 (stereo unspecified),-2.23%
5,CC(C)N1CCC(=NNc2ccc([N+](=O)[O-])cc2S(=O)(=O)N2CCOCC2)CC1,-2.55%
6,O=C(Nc1ccccc1C(=O)O)c1cc(S(=O)(=O)N2CCCCC2)cs1,-3.51%
7,CCC(C(=O)OC)n1cnc2scc(-c3ccc(C)cc3)c2c1=O (stereo unspecified),0.506%
8,Nc1ccc(S(=O)(=O)Nc2nccc(/C=C/c3ccc(Br)s3)n2)cc1,0.595%
9,Cc1cc(-c2n[nH]c(=S)n2/N=C/c2ccco2)n[nH]1,0.979%
10,O=C(Nc1nnc(SCc2c(Cl)cccc2Cl)s1)c1cccc([N+](=O)[O-])c1,8%
11,N#Cc1cccc(CN2CCC(=O)N([C@H](CO)c3ccccc3)CC2)c1,-0.681%
12,O=C(Cn1cnc2ccccc2c1=O)Nc1cccc(S(=O)(=O)N2CCCCC2)c1,7.05%
13,COc1ccc(C2c3[nH]c4ccccc4c3C[C@H]3C(=O)N(CC(C)C)CC(=O)N23)c(OC)c1 (stereo partly specified),-3.45%
14,CN(CCc1ccccn1)C(=O)c1ccc(OC2CCN(CCc3ccccc3)CC2)cc1,17% (active)
15,COc1ccc(S(=O)(=O)Nc2ccc(O)c(Sc3nc4ccccc4s3)c2)cc1,1.12%
16,CCOC(=O)CSc1nnc(NC(=O)C2CC(=O)N(c3ccc(F)cc3)C2)s1 (stereo unspecified),4.08%
17,COc1cc(OC)cc(C(=O)Nc2nnc(SCC(=O)NCC3CCCO3)s2)c1 (stereo unspecified),5.61%
18,CCCNC(=S)N1CCC(NC(=O)c2ccc(OC)cc2)CC1,-1.83%
19,COc1cc(/C=N/Nc2nn3cnnc3c3ccccc23)cc(OC)c1OC,17.3%
20,CN(CC(=O)NCCN1CCOCC1)S(=O)(=O)c1ccc(F)cc1,-1.49%
21,O=C(Nc1ccc(F)cc1)N1CCN(c2ccc(F)cc2)CC1,1.7%
22,COC(=O)/C=C\C(=O)Nc1cccc([N+](=O)[O-])c1,58% (active)
23,COc1c(C(C)C)oc2cc3oc(=O)ccc3cc12,60.5% (active)

row,SMILES,max response
1,COc1ccc(C(O)(C2CCCCC2)C(CN2CCCC2)c2ccccc2)cc1 (stereo unspecified),-2.99%
2,Cc1ccc2c(=O)cc(C(=O)NCCc3ccc(S(N)(=O)=O)cc3)oc2c1C,-2.03%
3,Cn1c(NC(=O)c2ccc3c(c2)OCO3)cc(=O)n(C)c1=O,-4.72%
4,N#Cc1c(-c2ccc(F)cc2)cc(C2CC2)nc1SCC(=O)c1cccs1,-0.655%
5,O=C(CN1C(=O)CC(c2ccccc2)=Nc2ccccc21)NC1CCCCC1,-1.57%
6,O=C(c1cc(-c2ccc(F)cc2)on1)N1CCN(c2ccc(F)cc2)CC1,-2.49%
7,Cc1ccsc1/C=N/Nc1ccc(Cl)nn1,14% (active)
8,CC(C)c1cc(C(=O)N/N=C/C(Br)=C/c2ccccc2)n[nH]1,14.6% (active)
9,COc1cc(CNCc2ccc3c(c2)OCO3)c([N+](=O)[O-])cc1OC,13.8% (active)
10,O=Cc1c(NCCCN2CCCC2=O)c2ccccc2[nH]c1=O,-2.01%
11,COC(=O)c1sccc1NC(=S)Nc1ccc(C)cc1,25.3%
12,CCCN(CCC)C(=S)Nc1cc(C(=O)OC)ccc1C(=O)OC,-1.36%
13,O=C(CS(=O)(=O)c1cn(Cc2ccc(Cl)cc2)c2ccccc12)N1CCOCC1,-4.25%
14,COc1ccc(NC(=O)CCCC(=O)c2ccccc2)cc1,12%
15,O=C(CCN1c2ccccc2Sc2ccccc21)Nc1ccccc1,9.13%
16,Cc1cc(C)n(-c2nnc(N3CCN(c4ccccc4)CC3)nn2)n1,22.1% (active)
17,O=C(CSc1ncccn1)NC(=O)NCc1ccccc1,-1.54%
18,COc1ccc(Cc2nc(-c3ccccn3)no2)cc1OC,33% (active)
19,CCN1C(=NCCc2cccnc2)N[C@@H](c2ccccc2)C(C(=O)OC)=C1C,1.37% and -1.46%
20,C[n+]1ccc(/C=C/c2c[nH]c3ccccc23)cc1,0.857%
21,CC(=O)Nc1ccc(S(=O)(=O)N2CCC(C(=O)N[C@@H](Cc3ccccc3)C(=O)O)CC2)cc1,10.8%
22,COc1ccc(CCNC(=O)Cc2ccc(C)cc2)cc1OC,0.685%
23,Cn1ncc(N2CCN(S(=O)(=O)c3ccc(Br)cc3)CC2)c(Cl)c1=O,-6.65%

row,SMILES,max response
1,CCOC(=O)c1c(-c2ccccc2)oc2ccc(OCC(N)=O)cc12,-1.21%
2,CCCc1ccc(OCC(O)CN2CCN(CCO)CC2)cc1 (stereo unspecified),-1.67%
3,Oc1c(Br)cc(/C=N/NC(=S)NCC2CCCO2)cc1Br (stereo unspecified),1.44%
4,Cc1ccc(S(=O)(=O)N2CCN(C(=O)CSc3cc(C)ccc3C)CC2)c(C)c1,12.6%
5,CN(CC#CCC(c1ccccc1)c1ccccc1)C(C)(C)C,-2.81%
6,CCc1ccnc(NC(=O)Nc2ccc(OCc3ccccc3)cc2)c1,4.28%
7,CSCCC(Nc1nc2ccccc2s1)C(=O)O (stereo unspecified),-2.31%
8,COc1ccc2oc(N)c(C=O)c(=O)c2c1,11.3%
9,COC(=O)CSc1nc(C)c2ccc(OC)cc2n1,42.7% (active)
10,O=C(NCc1cccs1)c1cc(-c2ccccn2)nc2ccc(Br)cc12,-5.76%
11,COc1ccc(COC(=O)c2n[nH]c3ccccc23)cc1F,67% (active)
12,O=C1CCC(=O)N(c2ccccc2)N1,4.98%
13,CC(NS(=O)(=O)c1ccc(Br)cc1)C(=O)NCC1CCCO1 (stereo unspecified),-1.6%
14,COc1ccc(NC(=O)C(Br)C(C)C)cc1 (stereo unspecified),10.3%
15,CCCc1nc2oc3c(OCC)ncnc3c2c2c1COC(C)(C)C2,-2.02%
16,CCN(CC)CCNc1nc(-c2ccc(OC(F)F)cc2)c(C)s1,-2.43%
17,Cc1cc([N+](=O)[O-])ccc1NC(=O)c1ccc(NC(=O)C(C)C)cc1,5.74%
18,CCCCCn1c(=O)[nH]c2cc(C(=O)NCCCN3CCCCC3C)ccc2c1=O (stereo unspecified),-2.4%
19,COc1ccc(-c2cc(C(=O)n3cnc4ccccc43)c3ccccc3n2)cc1,16.1%
20,Cc1ccccc1Nc1c(-c2ccccc2)nc2ncccn12,-1.21%
21,CCCCN(CC)C(=O)C1CCCN(S(=O)(=O)c2cccc3nsnc23)C1 (stereo unspecified),-3.7%
22,Cc1ccc(NC(=O)CCN2C(=O)c3ccccc3C2=O)cc1C,-2.39%
